Rows were chosen to be rich in hits. Some 19% of all compounds tested hit in one or more screens of this group.
DT40 TDP1 CPT: growth inhibition of DT40 Tdp1-/-;hTDP1 cells with camptothecin (screen for TDP1 inhibitors) | Potency, µM (titrated, usually from 46.2 µM), for the others: at the top dose activity change, negative = growth inhibition, actives largely listed as inhibitors | 420,000 tested, 12% active | chicken DT40 Tdp1-/-;hTDP1 cells + 20 nM CPT, ATP luminescence, 48 h | AID 686979; also: nearly all actives have a fitted effect of over 55% in size
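Chicken DT40 Tdp1-/- cells complemented with human TDP1, 400 cells/well, exposed to compounds plus 20 nM camptothecin for at least 48 h at 37 C; viability read as ATP content by CellTiter-Glo luminescence.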
KB-V1 cytotox: KB-V1 MDR subline cytotoxicity. 400,000 tested, 3.4% active. Potency, µM (titrated, usually from 46.1 µM), actives largely listed as cytotoxic. KB-V1 MDR cells viability, CellTiter-Glo, 72 h; also: nearly all actives have a fitted effect of over 60% in size
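KB-V1 MDR subline cells in DMEM (phenol-red free, 10% FBS) exposed to compounds in qHTS concentration series for 72 h at 37 degrees C. Viability read by CellTiter-Glo luminescence; concentration-effect curves fitted after normalization and correction.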
HT1080 IDH1KD tx: toxicity to HT-1080 IDH1 knockdown cells (counter line); HT-1080 IDH1 knockdown viability, ATP luminescence, 48 h; Potency, µM (series often up to 46.1 µM), for inactives: at the highest dose activity, negative = toxicity, hits mostly cytotoxic; 360,000 tested, 2% active; AID 686971;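 also: 0% = DMSO wells and -100% = cell-free medium wells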
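Viability of IDH1-knockdown HT-1080 fibrosarcoma cells was assessed by CellTiter-Glo after 48 h at 37 °C with titrated compound; concentration-effect curves were classified by fit quality and response size.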
DT40 TDP1 no CPT: qHTS for Inhibitors of human tyrosyl-DNA phosphodiesterase 1 (TDP1): qHTS in cells in absence of CPT; DT40 Tdp1-/- hTDP1 cells, no CPT, ATP luminescence, 48 h; Potency, µM (series often up to 46.2 µM), inactives show at the top dose activity change, negative = growth inhibition, most hits filed as inhibitors; 420,000 tested, 15% active; AID 686978, 2013; also: nearly all actives have a fitted effect of over 55% in size
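DT40 Tdp1-/-;hTDP1 cells, no CPT (DMSO vehicle only), 400 cells/well; compounds pin-transferred; ≥48 hr, 37 °C; CellTiter-Glo 30 min RT dark, luminescence read.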
HT1080-NT tox: kills 2HG-producing HT-1080-NT fibrosarcoma cells. HT-1080-NT fibrosarcoma viability, CellTiter-Glo ATP luminescence, 48 h. 360,000 tested, 1.6% active. Potency, µM (doses to about 46.1 µM), for inactives: top-dose activity, negative = less viability, most hits filed as cytotoxic. AID 686970;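 also: NT is the 2HG producing partner of a matched IDH1 knockdown line; 0% = DMSO-treated cells and -100% = media-only wells without cells; nearly all actives have a fitted effect of over 55% in size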
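HT-1080-NT; 750 cells/well; 5% FBS RPMI; 48 h compound, 37 degrees C; CellTiter-Glo luminescence; curve fitting and curve-class assignment.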
KB-3-1 cytotox: KB-3-1 parental cell cytotoxicity; Potency, µM (series often up to 46.1 µM), hits mostly cytotoxic; 400,000 tested, 1.4% active; KB-3-1 viability, CellTiter-Glo ATP luminescence, 72 h; also: nearly all actives have a fitted effect of over 60% in size
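Cytotoxicity measured as CellTiter-Glo luminescence after 72 h at 37 C. Compound titrations were pinned onto drug-naive KB-3-1 parental adenocarcinoma cells grown in DMEM with 10% FBS, and normalized data fitted to concentration-response curves.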
Active calls of the source: *; i = inactive; ? = inconclusive; / = no result shown; [ ] = dose if it differs, or a comment. Calls follow the shape of the dose curve; as a rule, active = well fitted curve in the direction sought with a large enough effect; inconclusive = small, poorly fitted or top-dose-only effect, or another doubt; inactive = no such curve, though single readings can be large; an effect the other way counts as inactive or inconclusive. Unless noted, % is scaled to controls: 0 for no effect and ±100 for the full control effect; potency is read from the fitted curve at half-maximal effect.

SMILES | DT40 TDP1 CPT | KB-V1 cytotox | HT1080 IDH1KD tx | DT40 TDP1 no CPT | HT1080-NT tox | KB-3-1 cytotox
CN(c1ccccc1C(=O)O)S(C)(=O)=O | 9.7% | i | 15.8% | -7.1% | 2.1% | i
COc1ccc(/C=C/C(=O)c2ccc(Cl)s2)cc1O | ? | ? | -14.1% | 18.4µM* | -8.2% | ?
COC(=O)N1CCC2(CCCN(C(=O)Nc3ccc(OC)cc3)C2)CC1 | 2.8% | / | / | -4.7% | / | /
Cc1cc(C([O-])=C(C(=S)Nc2ccccc2)[n+]2ccccc2)c(C)n1-c1ccccc1 | ? | i | -8.2% | ? | 1.3% | i
CCOC(=O)C1=C(C)NC(=O)NC1c1cccc(OC)c1OCc1ccccc1Cl (centres undefined) | 8.2µM* | 13µM* | ? | ? | -24.7% | i
CC1=CC(C)(C)Nc2ccc(OC(=O)C(C)N3C(=O)c4ccccc4C3=O)cc21 (centres undefined) | 2.06µM* | ? | 18.4µM* | 2.59µM* | 20.6µM* | ?
CC(=O)Nc1ccc(NC(=O)c2cnn(-c3ccccc3)c2C2CCN(C(=O)OC(C)(C)C)CC2)cc1 | -23.3% | i | / | -21.8% | / | i
COc1ccc(-n2c(NNC(C)=O)nc3sc4c(c3c2=O)CCCC4)cc1 | 3.26µM* | i | -22.3% | 4.11µM* | -24.4% | i
Cc1sc2nc(SCC(=O)N3CCCC3)[nH]c(=O)c2c1C | 25.9µM* | i | -5.2% | ? | 1.7% | i
O=C(CN1C(=O)CSc2ccc(S(=O)(=O)N3CCCC3)cc21)NCc1ccccc1Cl | ? | / | / | -27.0% | / | /
COc1ccc(-n2cc3ccc([N+](=O)[O-])cc3n2)cc1 | ? | ? | -11.2% | 29.1µM* | -9.3% | 5.8µM*
C=CS(=O)(=O)c1ccc(Oc2ccc(S(=O)(=O)C=C)cc2)cc1 | 2.31µM* | ? | ? | 2.31µM* | -4.1% | ?
CCOc1ccc(/C=C/C(O)=C2/C(=O)N(C)C3(C)CC2c2ccccc2O3)cc1OC (centres undefined) | 5.8µM* | ? | 3.66µM* | 8.2µM* | ? | 23.1µM*
COc1cc(/C=C/C(=O)N2CCN(CC(O)COc3ccccc3)CC2)cc(OC)c1OC (centres undefined) | ? | i | -0.9% | 20.6µM* | 0.9% | i
CCN(CC(=O)Nc1c(F)cccc1F)C(=O)c1ccc(COc2ccccc2)cc1 | ? | ? | 1.4% | ? | -0.6% | i
Cc1ccn2c(NC3CCCCC3)c(-c3cccc(SC4CCCCC4)c3)nc2c1 | 16.4µM* | ? | ? | 8.2µM* | ? | ?
O=C(CC(C(=O)N1CCc2ccccc21)n1ccnc1)N1CCc2ccccc2C1 (centres undefined) | ? | 8.2µM* | ? | -16.4% | -1.0% | i
CS(=O)(=O)N1CCC(C(=O)Nc2cccc(C(F)(F)F)c2)CC1 | -2.0% | i | 0.6% | -22.6% | -0.9% | i
Cc1ccc(Nc2sc(C(=O)c3ccccc3)c(N)c2C(=O)NC(C)C)cc1 | ? | i | / | ? | / | i
CCOC(=O)C1CCN(C(=O)c2cccc(S(=O)(=O)N3CCc4ccccc43)c2)CC1 | ? | i | 0.0% | ? | 3.6% | i
COc1cc(OC)cc(C(=O)NCCNc2nc3cc(C)cc(C)c3cc2C#N)c1 | ? | i | -18.5% | 23.1µM* | -16.5% | i
Fc1ccccc1N1CCN(C2CCCN(Cc3ccccc3C(F)(F)F)C2)CC1 (centres undefined) | ? | ? | 3.5% | ? | -2.8% | i
Cc1ccc(C(=O)c2oc3ccccc3c2NC(=O)COc2ccc(C(C)(C)C)cc2)cc1 | 9.8% | i | / | -6.1% | / | i
Cc1oc(-c2ccccc2NC(=O)c2ccccc2)nc1CNC(=O)c1c(-c2ccccc2)noc1C | 0.0%[9.04 µM] | / | / | -11.8% | / | /

Bioassay records: PubChem BioAssay, National Center for Advancing Translational Sciences (NCATS)
